The panel holds about 79,000 compounds, 15% with a hit somewhere; the sample as a whole holds those more often. Unmarked numbers belong to inactive results. The source made the active and inactive calls. Cut-off read from the data, not from the text of the source: active = growth inhibition above about 70%; inactive = the rest.
How the values were obtained:
[1] = NCI Yeast Anticancer Drug Screen. Data for the rad50 strain (AID 155);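 note: 0% = growth of vehicle-only cultures of the same strain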; settings: S. cerevisiae rad50 strain growth inhibition, active compounds read high
Method in brief: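 Vehicle-treated cultures provide the reference for the growth inhibition reported for compound-exposed, repair-deficient yeast.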

[2] = NCI Yeast Anticancer Drug Screen. Data for the mec2-1 strain (AID 157); settings: S. cerevisiae mec2-1 strain, active compounds read high
Method in brief: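 Mutant yeast (mec2-1) grown with compound; growth inhibition relative to vehicle control reported.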

[3] = NCI Yeast Anticancer Drug Screen. Data for the sgs1 mgt1 strain (AID 161);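 note: 0% = growth of cultures given vehicle only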; settings: S. cerevisiae sgs1 mgt1 strain, active compounds read high
Method in brief: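 Yeast cells carrying a defined DNA-repair defect were exposed to test compounds. Growth inhibition was measured relative to vehicle-treated controls.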

[4] = NCI Yeast Anticancer Drug Screen. Data for the cln2 rad14 strain (AID 165);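 note: 0% = growth equal to vehicle treated cultures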; settings: S. cerevisiae cln2 rad14 strain, active compounds read high
Method in brief: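 Readout is yeast growth inhibition versus vehicle-treated controls, using a strain with cln2 and rad14 alterations exposed to compound.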

[5] = NCI Yeast Anticancer Drug Screen. Data for the bub3 strain (AID 167); settings: S. cerevisiae bub3 mutant strain, active compounds read high
Method in brief: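 Mutant yeast screening strain plus compound; vehicle-treated cultures serve as the 0% inhibition reference.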

[6] = NCI Yeast Anticancer Drug Screen. Data for the mlh1 rad18 strain (AID 175); settings: S. cerevisiae mlh1 rad18 strain growth inhibition, active compounds read high
Method in brief: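 Genetically defined yeast (DNA repair-deficient) exposed to compounds; growth inhibition determined relative to vehicle.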

[7] = at 5.0 µM (retest, dose inferred, filed as 0.5)
[8] = at 50.0 µM (retest, dose inferred, filed as 5.0)

Compound | growth inhibition [1, 7] | growth inhibition [1, 8] | growth inhibition ([1]; at 50.0 µM) | growth inhibition [2, 7] | growth inhibition [2, 8] | growth inhibition ([2]; at 50.0 µM) | growth inhibition [3, 7] | growth inhibition [3, 8] | growth inhibition ([3]; at 50.0 µM) | growth inhibition [4, 7] | growth inhibition [4, 8] | growth inhibition ([4]; at 50.0 µM) | growth inhibition [5, 7] | growth inhibition [5, 8] | growth inhibition ([5]; at 50.0 µM) | growth inhibition [6, 7] | growth inhibition [6, 8] | growth inhibition ([6]; at 50.0 µM)
Clc1ccccc1C(Cc1c(Cl)cccc1Cl)Cn1ccnc1 (configuration not stated) | 74% (active) | 78% (active) | 99.8% (active) | 58% | 78% (active) | 99.8% (active) | 70% (active) | 91% (active) | 99.8% (active) | 62% | 86% (active) | 98.8% (active) | 75% (active) | 95% (active) | 99.7% (active) | 77% (active) | 92% (active) | 99.8% (active)
Cc1cc(C2C(O)C(c3cc(C)on3)C2(C)O)no1 (configuration not stated) | 0% | 0% | 72.2% (active) | -12% | 13% | 38.5% | 3% | 5% | 62.6% | -2% | -7% | -24.1% | 2% | -1% | 8.1% | 16% | 17% | 50.2%
O=C1OS(=O)(=O)c2cc3c(cc21)C1C(C2C3C3(Cl)C(Cl)=C(Cl)C2(Cl)C3(Cl)Cl)C2(Cl)C(Cl)=C(Cl)C1(Cl)C2(Cl)Cl (configuration not stated) | -18% | 58% | 83.9% (active) | 48% | 72% (active) | 71.8% (active) | 55% | 80% (active) | 86.6% (active) | 8% | 77% (active) | 60.9% | 3% | 81% (active) | 74% (active) | 63% | 91% (active) | 73.8% (active)
CC(=O)n1c(=S)n(C(C)=O)c2ccccc21 | 2% | 83% (active) | 51.5% | -16% | 89% (active) | 54.4% | -24% | 76% (active) | 40.2% | 10% | 39% | 67.8% | -23% | 76% (active) | 71.1% (active) | -13% | 94% (active) | 30.1%
CC(=O)N(C1=CC(=O)c2ccccc2C1=O)c1ccc(Cl)cc1 | 95% (active) | 97% (active) | 96.7% (active) | 92% (active) | 98% (active) | 95% (active) | 95% (active) | 97% (active) | 95.2% (active) | 52% | 98% (active) | 90.8% (active) | 89% (active) | 98% (active) | 90.5% (active) | 92% (active) | 98% (active) | 93.5% (active)
CN(C)Cc1ccccc1C(=O)C(=O)c1ccccc1CN(C)C | -9% | 48% | -3.15% | 1% | 70% (active) | 3% | -5% | 3% | -6.5% | 9% | 0% | 46.3% | 10% | 7% | 57.8% | -4% | 73% (active) | 6.45%
O=C(Oc1ccc(/C=C/[n+]2ccccc2)c(OC(=O)c2ccccc2)c1)c1ccccc1 | -4% | 93% (active) | 49.6% | 14% | 97% (active) | 18.7% | -11% | 95% (active) | 70.2% (active) | -8% | 91% (active) | 5.7% | 1% | 83% (active) | -1.45% | 7% | 98% (active) | 48.7%
OCC1CCc2[nH]c3ccccc3c2C1 (configuration not stated) | -159% | -160% | -7.95% | -53% | -59% | -6.55% | -67% | -68% | -4.2% | -56% | -76% | 30.9% | -65% | -58% | 12% | -128% | -123% | 3.5%
NC(=S)c1cccc(OCCCOc2ccccc2)c1 | 2% | 4% | 99.2% (active) | 0% | 14% | 99.6% (active) | 11% | 17% | 98.7% (active) | -8% | 1% | 98.2% (active) | 6% | 13% | 99.5% (active) | 4% | 30% | 99.3% (active)

From PubChem BioAssay (NCI)
